Consider 1 molecule from the supplement of paper PMC8728848.

Only a selection was taken, and the strongest signals are over-represented in it overall.

Common to all, as to assay: glycan array binding signal (z-score within array); higher = stronger binding
Common to all, as to conditions: glycan notation: IUPAC condensed, linker removed; mutation: F335Y

For experiment [1], the target named is Fuc(a1-2)Gal(b1-3)GalNAc(b1-3)Gal. A digest of the protocol: (§1)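 Columns mapping to the same glycan were averaged after glycan names were converted to IUPAC-condensed notation. The data come from 3228 arrays in the Consortium for Functional Glycomics database, limited to those with an available protein sequence. Binding is reported as a within-array Z-score averaged across arrays of one protein sequence and across linkers.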

For experiment [2], the target named is Fuc(a1-2)Gal(b1-3)GalNAc(b1-4)[Neu5Ac(a2-3)]Gal(b1-4)Glc. A digest of the protocol: as §1
In experiment [3] the target is Fuc(a1-3)[Gal(b1-4)]GlcNAc(b1-4)Gal(b1-4)[Fuc(a1-3)]GlcNAc. A digest of the protocol:
as §1

The next experiment addresses Gal(a1-6)Glc. An outline of the steps: as §1
Experiment [4] addresses Gal(b1-3)[GlcNAc(b1-6)]GalNAc. A digest of the protocol:
as §1

In experiment [5] the target is Gal(b1-4)GlcNAc(b1-3)GalNAc. An outline of the steps:
as §1

The target in the next experiment is Gal6S(b1-4)Glc6S. An outline of the steps:
as §1

The target in experiment [6] is GlcNAc(b1-2)Gal(b1-3)GalNAc. An outline of the steps: as §1
A further experiment concerns the target GlcNAc(b1-3)Gal. A digest of the protocol: as §1
For another experiment, the target named is GlcNAc(b1-3)GalNAc. An outline of the steps:
as §1

The next experiment deals with GlcNAc(b1-3)Man. An outline of the steps:
as §1

For experiment [7], the target named is Man(a1-2)Man(a1-2)Man(a1-6)[Man(a1-3)]Man. An outline of the steps:
as §1

In experiment [8] the target is Man(a1-2)Man(a1-3)[Man(a1-2)Man(a1-6)]Man. An outline of the steps: as §1
The target in experiment [9] is Man(a1-2)Man(a1-3)[Man(a1-2)Man(a1-6)]Man(a1-6)[Man(a1-2)Man(a1-2)Man(a1-3)]Man. An outline of the steps: as §1
Experiment [10] deals with Man(a1-2)Man(a1-6)[Man(a1-3)]Man(a1-6)[Man(a1-2)Man(a1-2)Man(a1-3)]Man(b1-4)GlcNAc(b1-4)GlcNAc. An outline of the steps:
as §1

Experiment [11] addresses Man(a1-3)[Man(a1-6)]Man(a1-6)[Man(a1-2)Man(a1-3)]Man(b1-4)GlcNAc(b1-4)GlcNAc. An outline of the steps:
as §1

In experiment [12] the target is Man(a1-3)[Man(a1-6)]Man(a1-6)[Man(a1-3)]Man. A digest of the protocol:
as §1

In experiment [13] the target is Neu5Ac(a2-3)Gal(b1-3)GalNAc. A digest of the protocol:
as §1

Experiment [14] addresses Neu5Ac(a2-3)Gal(b1-4)GlcNAc(b1-6)[Neu5Ac(a2-3)Gal(b1-3)]GalNAc. An outline of the steps: as §1
Experiment [15] deals with Neu5Ac(a2-6)Gal(b1-4)GlcNAc(b1-3)Gal(b1-4)[Fuc(a1-3)]GlcNAc(b1-3)Gal(b1-4)[Fuc(a1-3)]GlcNAc. An outline of the steps: as §1

B1: Surfactant Protein D (Human); Neck + Carbohydrate Recognition Domain (NCRD) (Homo sapiens) (protein)
chain: MLLFLLSALVLLTQPLGYLEAEMKTYSHRTMPSACTLVMCSSVESGLPGRDRDGREGPRGEKGDPGLPGAAGQAGMPGQAGPVGPKGDNGSVGEPGPKGDTGPSGPPGPPGVPGPAGREGALGKQGNIGPQGKPGPKGEAGPKGEVGAPGMQGSAGARGLAGPKGERGVPGERGVPGNTGAAGSAGAMGPQGSPGARGPPGLKGDKGIPGDKGAKGESGLPDVASLRQQVEALQGQVQHLQAAFSQYKKVELFPNGQSVGEKIFKTAQFVKPFTEAQLLCTQAGGQLASPRSAAENAALQQLVVAKNEAAFLSMTDSKTEGKFTYPTGESLVYSNWAPGEPNDDGGSEDCVEIYTNGKWNDRACGEKRLVVCEF
For B1, the “glycan array binding signal (z-score)” value in [1] was -0.184; in experiment [2] it was -0.189; in experiment [3], -0.183; in the experiment with Gal(a1-6)Glc, -0.189; in experiment [4] it was -0.185; in experiment [5] it was -0.191. The “glycan array binding signal (z-score)” value was -0.187 with Gal6S(b1-4)Glc6S; -0.189 in experiment [6]; -0.18 in the experiment with GlcNAc(b1-3)Gal; -0.193 with GlcNAc(b1-3)GalNAc; -0.187 in the experiment with GlcNAc(b1-3)Man; 5.87 in experiment [7]. Moreover, the “glycan array binding signal (z-score)” value in experiment [8] was 7.66; in experiment [9], 7.37; in experiment [10], 5.84; in experiment [11], 7.18; in [12] it was 3.93; in experiment [13], -0.19. The “glycan array binding signal (z-score)” value in [14] was -0.178; in experiment [15] it was -0.122.
